# Assay results as given in PubChem BioAssay AID489038 (National Center for Advancing Translational Sciences (NCATS), 2010).
# Inconclusive results are not listed. Where a call stands in place of a potency, no number is given. The source made the active and inactive calls. Calls follow the shape of the dose curve; as a rule, active = well fitted inhibition curve with a large enough effect; inconclusive = small, poorly fitted or top-dose-only effect, or effect the other way; inactive = no such curve, though single readings can be large or run the other way.
# Assay: DHR3 selectivity assay for inhibitors of ROR gamma transcriptional activity
# Settings: Drosophila S2 Gal4-DHR3 UAS-luciferase, 20 h; series mostly up to 92.2 µM
# Text: NIH Molecular Libraries Probe Production Network [MLPCN] NIH Chemical Genomics Center [NCGC] MLPCN Grant: R03 DA026211-01 Assay Provider: Dan Littman, New York University Assay Overview: The retinoic acid-related orphan receptor (ROR) gamma is a transcription factor that has a central role in the differentiation of Th17 cells, a subset of T helper cells that secrete the inflammatory cytokines IL-17A, IL-17F, and IL-22. Th17 cells have been implicated in graft versus host disease, autoimmune disease and asthma. RORgamma is induced in naive T helper cells in the presence of TGF-beta combined with IL-6, IL-21, or IL-23, and thereafter directs the expression of the Th17 lineage cytokines. To identify […] inhibitors, a Drosophila Schneider cell line was stably transfected with two vectors: a gene expressing a fusion of the Gal4 DNA binding domain and the transactivation domain of the Drosophila Hormone Receptor 3 (DHR3), under the control of the metallothionine promoter and a Photinus luciferase reporter regulated by the Gal4 binding site enhancer, UAS. […] Small molecule inhibitors that inhibit components common to the RORgamma and DHR3 assays, such as proteins that interact with general nuclear hormone receptors, will be active in both assays and thus scored as nonselective.
# Assay Protocol Summary: For screening, 600 cells in 4 uL/well were dispensed into white solid 1536-well plates (Grenier) using a solenoid-based dispenser. Following transfer of 23 nL compound or DMSO vehicle by a pin tool, the plates were incubated 1 hr at ambient temperature, and 1 uL/well copper sulfate (700 uM final concentration) was added. The plates were centrifuged 15 s at 1000 RPM and incubated 20 hr at ambient temperature. After addition of 1.5 uL Photinus luciferase detection reagent, the plates were incubated 10 min at ambient temperature and then read by an ViewLux (Perkin Elmer) to detect luminescence.
# Potency is read from the fitted curve at half-maximal effect.
row,Compound,Potency
1,CCOC(=O)c1sc(NC(=O)c2ccc(S(=O)(=O)N(C)C)cc2)nc1C,45.7 nM (active)
2,O=C(CCCN1C(=O)/C(=C/c2ccccc2Cl)SC1=S)Nc1cccnc1,645 nM (active)
3,COc1cc(O)c(C(CC(=O)N2CCOCC2)c2ccc(C)cc2)c(OC)c1 (configuration not stated),inactive
4,COc1cc(O)c(C(CC(=O)N2CCC(c3ccccc3)CC2)c2ccc3c(c2)OCO3)c(OC)c1 (configuration not stated),inactive
5,COc1cc(O)c(C(CC(=O)N2CCCC(C)C2)c2ccc3c(c2)OCO3)c(OC)c1 (configuration not stated),inactive
6,CN(C)S(=O)(=O)c1ccc(NC(=O)/C=C/c2ccccc2Cl)cc1,1620 nM (active)
7,Cc1cccc(-c2nc3cc(NC(=O)C4CCCO4)ccc3o2)c1 (configuration not stated),2290 nM (active)
8,CC1CCCN(C(=O)CC(c2ccc3c(c2)OCO3)c2cc(-c3ccccc3)ccc2O)C1 (configuration not stated),inactive
9,COc1cc(O)c(C(CC(=O)N2CCCC(C(=O)c3ccccc3)C2)c2ccc3c(c2)OCO3)c(OC)c1 (configuration not stated),inactive
10,Cc1cc(C)c2sc(NC(=O)c3ccc(N4C(=O)CCC4=O)cc3)nc2c1,102 nM (active)
11,COC(=O)Cn1c(CN2CCc3ccccc3C2)nc2c1c(=O)n(C)c(=O)n2C,8120 nM (active)
12,CCOc1ccc(-c2cc(CCCC(=O)NCc3cccnc3)no2)cc1,812 nM (active)
13,COc1cc(O)c(C(CC(=O)N2CCCC(C)C2)c2ccc3ccccc3c2)c(OC)c1 (configuration not stated),inactive
14,COc1cc(OC)c(C(CC(=O)N2CCCC(C)C2)c2ccc3c(c2)OCO3)c(OC)c1 (configuration not stated),inactive
15,C[C@@H]1[C@H](C)CC[C@]2(C(=O)O)CC[C@]3(C)C(=CC[C@@H]4[C@@]5(C)CC[C@H](O)C(C)(C)[C@H]5CC[C@]43C)[C@@H]12,18200 nM (active)
16,CCOc1ncccc1C(=O)OCC(=O)Nc1ccc(-c2nc3ccc(C)cc3s2)cc1,363 nM (active)
17,COc1ccc(C(CC(=O)N2CCCC(C)C2)c2ccc3c(c2)OCO3)c(O)c1 (configuration not stated),inactive
18,CCOC(=O)C1CCN(CC(=O)Nc2cc(C)nn2-c2nc3ccccc3s2)CC1,7240 nM (active)
19,COc1cc(O)c(C(CC(=O)N2CCCC(C#N)C2)c2ccc3c(c2)OCO3)c(OC)c1 (configuration not stated),inactive
20,COc1cc(O)c(C(CC(=O)NC2CCC(C)CC2)c2ccc3c(c2)OCO3)c(OC)c1 (configuration not stated),inactive
21,CCC(=O)C1CCCN(C(=O)CC(c2ccc3c(c2)OCO3)c2c(O)cc(OC)cc2OC)C1 (configuration not stated),inactive
22,Cc1cccc(C(CC(=O)NCCc2ccccc2)c2ccccc2)c1O (configuration not stated),inactive
